The values that follow come from PubChem BioAssay AID588499 (NMMLSC, 2011).

Each structure is given as a SMILES string. Out of some 360,000 compounds screened, about 610 (0.17%) were called active. Inconclusive results (about 2%) are left out. No stated cut-off is given here; in the data, active means inhibition above about 30%; inconclusive means no clear call, values can overlap the other calls; inactive means below that. For the sample, actives were picked, then their nearest neighbours and some compounds at random.

One may read the inhibition as the relative decrease from the control value, in per cent.

This experiment deals with Botulinum neurotoxin type A light chain protease (Clostridium botulinum A str. ATCC 3502). Put plainly: blockers of BoNT/A LC substrate cleavage – biochemical, flow cytometry, MLPCN library, primary screen (AID 588499). Further: plate controls were buffer without enzyme for full effect and enzyme alone for no effect. Conditions: multiplex microsphere protease substrate cleavage, at 10 µM, hits give high values. (Flow cytometry measures light scatter and fluorescence of single cells or particles in a stream.)
For `CN1C=CC=C/C1=C1\SC(=S)N(Cc2ccccc2)C1=O`, the inhibition was -1.8% (inactive).

On to `CCSc1nc2sc3c(c2c(=O)n1-c1ccc(C)cc1)CCN(C)C3`, for which the inhibition is 9.9% (inactive).

In the case of `O=C(Cn1cnc2c(OCc3ccccc3)ncnc21)NCc1nc2ccccc2[nH]1`, the inhibition was -0.1% (inactive).

`CC(C)C(C)(C#N)NC(=O)CSc1nncn1-c1ccccc1` (stereo unspecified): the inhibition is -0.7% (inactive).

For `CC(C(=O)Nc1ccc(O)c(C(=O)O)c1)N1C(=O)/C(=C/c2cccs2)SC1=S` (stereo unspecified), the inhibition was 2% (inactive).

Consider `COc1ccc(C(NC(=O)C2CCN(CCCc3ccccc3)CC2)c2cccs2)cc1` (stereo unspecified), for which the inhibition is -0.5% (inactive).

Turning to `COC(=O)c1c(NC(=O)COC(=O)[C@@H](NS(=O)(=O)c2ccccc2)C(C)C)sc2c1CCC2`, the inhibition was -0.3% (inactive).

As for `CCn1c(O)c(N=NC2=NC(=O)CS2)c2cc(C)ccc21`, the inhibition was -0.3% (inactive).

Regarding `CCc1nc2c(OCCOc3ccccc3)cccn2c1N(C)C(=O)c1ccccc1F`, the inhibition is -0.2% (inactive).

For the compound `COc1ccc(-c2[nH][nH]c(=O)c2NC(=O)c2ccc([N+](=O)[O-])cc2)cc1`, the inhibition is 0.1% (inactive).

For the compound `Cc1c(CC(=O)N2CCN(C(=O)C3COc4ccccc4O3)CC2)c(=O)oc2c(O)c(O)ccc12` (stereo unspecified), the inhibition was 3.7% (inactive).

On to `O=C(/C=C(O)/C=C/c1ccc(O)cc1)/C=C/c1ccc(O)cc1`, for which the inhibition is 38.1% (active).

In the case of `Cc1ccc(SCC(=O)NNC(=O)c2ccc(S(C)(=O)=O)cc2)cc1`, the inhibition was 0.3% (inactive).

`CCCCOCCCNC(=O)C[C@@H]1C[C@@]2(C(=O)OC)CCCCC=C2N(CCC2=CCCCC2)C1=O`: the inhibition is -0.3% (inactive).

On to `CCCN(C(=O)CSc1nnnn1C)c1c(N)n(Cc2ccccc2)c(=O)[nH]c1=O`, for which the inhibition is -0.4% (inactive).

In the case of `CCCCN1C(=O)C(CC(=O)NCc2cccs2)CC(C(=O)N2CCCCCC2)=C1C` (stereo unspecified), the inhibition is 0% (inactive).

Take `CCCCCc1c(-c2ccc(OC)c(OC)c2)ncn1CCc1ccccc1OC`: the inhibition was -0.2% (inactive).

`Cc1ccc(S(=O)(=O)N2CC[C@H]3[C@@H](C2)C(=O)C[C@@H](c2ccccc2)N3S(=O)(=O)c2ccc(C)cc2)cc1`: the inhibition is -0.4% (inactive).

`O=C1[C@@H]2C(c3cccnc3)=NO[C@@H]2C(=O)N1c1ccc(Cl)cc1Cl`: the inhibition was -0.1% (inactive).

As for `COc1cccc(C=CC(=O)C=CC=Cc2ccccc2)c1`, the inhibition was 0.9% (inactive).

With `CN1C(=O)/C(=C\c2ccc(-c3ccccc3)o2)SC1=S`, the inhibition is 66.9% (active).

For `Cc1cc(N2CCCC2)ccc1NC(=O)COc1ccc(Cl)cc1`, the inhibition was -8.3% (inactive).

On to `CC(NCc1nc2ccccc2n1C)C12CC3CC(CC(C3)C1)C2` (stereo unspecified), for which the inhibition is 0% (inactive).

`Cc1ccc(C)c(NC(=O)CN(C)C(=O)COc2ccc3ccccc3c2)c1`: the inhibition is -0.4% (inactive).

As to `CCN1CCN(c2ccc(S(=O)(=O)N3CCCCC3)cc2NC(=O)Cc2c(Cl)cccc2Cl)CC1`, the inhibition is -1.8% (inactive).

For the compound `O=C1/C(=C/c2ccc(F)cc2)SC(=S)N1NS(=O)(=O)c1ccccc1`, the inhibition was 1.8% (inactive).

Turning to `C[C@H](CO)N1C[C@H](C)[C@@H](CN(C)C(=O)C2CCCCC2)OCc2cnnn2CCCC1=O`, the inhibition was -0.2% (inactive).

Consider `CCCn1nnc2sc3c(c2c1=O)CCC(C)C3` (stereo unspecified), for which the inhibition was 0.3% (inactive).

Consider `COCCNC(=S)N/N=C/c1c(C)[nH]c2ccccc12`, for which the inhibition was 42.9% (active).

For the compound `COC(=O)c1cn(C)c2ccc(S(=O)(=O)N3CC(C)CC(C)C3)cc2c1=O` (stereo unspecified), the inhibition is -1.1% (inactive).

As for `Cc1ccc(C(=O)NCC(=O)OCC(=O)Nc2cccc(S(=O)(=O)N3CCCC3)c2)cc1C`, the inhibition was -0.4% (inactive).

Consider `COc1ccc(CCNC(=S)N2CCN(S(=O)(=O)c3ccc(F)cc3)CC2)cc1`, for which the inhibition was 0.6% (inactive).

Take `Oc1cccc(CCc2ccccn2)c1`: the inhibition was -0.4% (inactive).

With `CCCOc1cccc(C(=O)Nc2ccccc2C(=O)N2CCN(C)CC2)c1`, the inhibition was -2.3% (inactive).

Turning to `Nc1nonc1-n1nnc(C(=O)N/N=C/c2cc(Br)ccc2O)c1CSC1=NCCS1`, the inhibition was 0.6% (inactive).

As for `Cc1nc(C(F)(F)F)ccc1C(=O)N1CCC1(C)C(=O)NS(=O)(=O)c1ccccc1` (stereo unspecified), the inhibition is -0.7% (inactive).

On to `Cc1cc2cc(CNC(=O)c3ccc(S(=O)(=O)N4CCOCC4)cc3)ccc2[nH]1`, for which the inhibition is 71.1% (active).

Take `Cc1ccccc1S(=O)(=O)NC(=O)C1(C)CCN1C(=O)C1(c2ccc(Cl)cc2)CC1` (stereo unspecified): the inhibition was -0.5% (inactive).

For `Cc1ccc(CNC(=O)C(=O)c2cn(CC(=O)N3CCCC3)c3ccccc23)cc1`, the inhibition was 0% (inactive).

As for `C[C@@H]1CN([C@@H](C)CO)C(=O)CCCn2nncc2CO[C@@H]1CN(C)S(=O)(=O)c1ccc(-c2ccccc2)cc1`, the inhibition was -0.4% (inactive).

For the compound `COc1ccc(CCNC(=O)C2CC3Cn4c(nc5cc(C)c(C)cc54)C3N2C)cc1` (stereo unspecified), the inhibition was -0.2% (inactive).

Take `CC1(C(=O)NS(=O)(=O)C2CC2)CCCN(C(=O)CSc2ccccc2)C1` (stereo unspecified): the inhibition was 0.5% (inactive).

For the compound `COC(=O)[C@]12CCCCC=C1N(CCC1=CCCCC1)C(=O)[C@H](CC(=O)NCC1CCCCC1)C2`, the inhibition is 0% (inactive).

As to `CC1CCc2c(sc3nc4n(c(=O)c23)CCS4)C1` (stereo unspecified), the inhibition was 52.4% (active).

For `CCOc1ccc2ccccc2c1/C=N/NC(=O)c1c(C)cc(C)[nH]c1=O`, the inhibition is 0.8% (inactive).

For the compound `O=C(c1c(Cl)nc2sccn12)N1CCCc2ccccc21`, the inhibition is 0% (inactive).
